Source: PubChem
Hits are enriched below; roughly 19% of the tested compounds scored in any of these assays.
IL1B secr inh: inflammasome signaling inhibition, IL-1 beta readout; AID 743279; THP-1 LPS/ATP IL-1B secretion, AlphaLISA, 16 h; active compounds read low; activity change, % at 57.5 µM; 360,000 compounds, 4.7% hits; in the data active = activity change below about -50%; inconclusive = mostly about -30% to -49%
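THP-1 cells pretreated 1 hr with compounds (up to 57.5 uM final), then stimulated with LPS (250 ng/mL final) plus ATP (1.25 mM final); secreted IL-1B measured by AlphaLISA after 16 hr, decreased signal indicating inhibition.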
TDP1 cell CPT: DT40-hTDP1 cell growth loss with CPT; 420,000 compounds, 12% hits; chicken DT40 Tdp1-/-;hTDP1 cells + 20 nM CPT, ATP luminescence, 48 h; AID 686979; Potency, µM (top dose mostly 46.2 µM), for the others: at the highest dose activity change, negative = growth inhibition, most hits filed as inhibitors; note: potency is the fitted concentration of half-maximal effect; nearly all actives have a fitted effect of over 55% in size
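Cell growth measured by CellTiter-Glo luminescence after a minimum 48 h, 37 C compound exposure with 20 nM CPT in Tdp1-knockout DT40 cells stably expressing hTDP1, seeded 400/well; qHTS titration format.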
ELG1 DNA repair: ELG1-dependent DNA repair inhibition | 330,000 compounds, 2.3% hits | AID 504467 | HEK293T ELG1-luciferase reporter, luminescence, 16 h; DNA damage induced by 5-fluorouridine | Potency, µM (series often up to 46.1 µM), for the others: at the top dose activity change, negative = inhibition, most hits filed as inhibitors; note: potency is the fitted concentration of half-maximal effect; nearly all actives have a fitted effect of over 55% in size
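Reporter activity after DNA damage by 5-fluorouridine is monitored. Compound-treated cells incubate 16 hr at 37 °C, then ONE-Glo is added for 30 min before luminescence reading.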
HT1080NT lethal: kills 2HG-producing HT-1080-NT fibrosarcoma cells | HT-1080-NT fibrosarcoma viability, CellTiter-Glo ATP luminescence, 48 h | Potency, µM (series often up to 46.1 µM), for the others: at the highest dose activity, negative = less viability, most hits filed as cytotoxic | 360,000 compounds, 1.6% hits | AID 686970;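 note: NT is the 2HG producing partner of a matched IDH1 knockdown line; potency is the fitted concentration of half-maximal effect; 0% = DMSO-treated cells and -100% = media-only wells without cells; nearly all actives have a fitted effect of over 55% in size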
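Viability of the 2HG-overproducing fibrosarcoma line after 48 hours of compound exposure at 37 degrees C was determined by luminescence with CellTiter-Glo, and concentration-effect curves were then fitted and categorized.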
HT1080 IDH1KD tx: toxicity to HT-1080 IDH1 knockdown cells (counter line); AID 686971; Potency, µM (series often up to 46.1 µM), for the others: at the top dose activity, negative = toxicity, actives largely listed as cytotoxic; 360,000 compounds, 2% hits; HT-1080 IDH1 knockdown viability, ATP luminescence, 48 h;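 note: potency is the fitted concentration of half-maximal effect; 0% = DMSO wells and -100% = cell-free medium wells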
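IDH1KD HT-1080 cells, 750/well, RPMI + 5% FBS; compound pinned after 2 h settling; 48 h, 37 °C; CellTiter-Glo luminescence; % activity normalised to DMSO and no-cell wells; curves fitted, classed by r2 and efficacy.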
DT40 TDP1 no CPT: qHTS for Inhibitors of human tyrosyl-DNA phosphodiesterase 1 (TDP1): qHTS in cells in absence of CPT; DT40 Tdp1-/- hTDP1 cells, no CPT, ATP luminescence, 48 h; Potency, µM (doses to about 46.2 µM), for the others: at the top dose activity change, negative = growth inhibition, usual class: inhibitors; 420,000 compounds, 15% hits; note: potency is the fitted concentration of half-maximal effect; nearly all actives have a fitted effect of over 55% in size
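Chicken DT40 Tdp1-/- cells stably complemented with human TDP1 were seeded at 400 cells/well with DMSO in place of 20 nM camptothecin. After compound pinning, cells grew at least 48 hr at 37 °C; viability read by CellTiter-Glo luminescence.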
Active calls of the source: *; ? = inconclusive; · = no result shown; [ ] = remark or other dose. Unless noted, calls come from the whole dose curve; as a rule, active = well fitted curve in the direction sought with a large enough effect; inconclusive = small, poorly fitted or top-dose-only effect, or another doubt; inactive = no such curve, though single readings can be large; an effect the other way counts as inactive or inconclusive. Unless noted, % is set by controls: 0 for no effect and ±100 for the full control effect.

SMILES	IL1B secr inh	TDP1 cell CPT	ELG1 DNA repair	HT1080NT lethal	HT1080 IDH1KD tx	DT40 TDP1 no CPT
O=C(Nc1ccc(-c2cn3ccsc3n2)cc1)c1ccc(F)c(S(=O)(=O)N2CCOCC2)c1	54	?	16µM*	-7%	-15%	23µM*
CCc1c(C(=O)N/N=C/c2ccco2)nnn1-c1nonc1N	-2	1%	2%	14%	16%	-1%
COc1cc(C2=NOC(C(=O)NCc3cccnc3)C2)cc(OC)c1OC (stereo unspecified)	-4	?	?	-1%	-6%	?
CC(C(=O)NCC(=O)Nc1ccc(F)c(F)c1F)N1CCN(Cc2ccc(C#N)cc2)CC1 (stereo unspecified)	9	0%	-19%	5%	-2%	5%
Fc1ccccc1Cc1noc(CN2CCC(OCc3cccnc3)CC2)n1	8	?	?	0%	0%	23µM*
CCN(CC)CCCNC(=O)c1cc2c(-c3ccc(Cl)cc3)nn(C)c2s1	-81*	7.3µM*	25%	21µM*	23µM*	5.8µM*
Cc1cc2c(cc1C)-c1nnnn1C(N1CCCC1)C(=O)N2 (stereo unspecified)	19	?	·	15%	24%	?
C=CCNc1nc(Cl)nc(NC2CCCCC2)n1	4	7%	?	-28%	-19%	5%
O=C(CSC1=Nc2ccccc2N=C(c2ccc(F)cc2)C1)NCc1ccccc1	·	?	·	·	·	18µM*
CN(Cc1cn(Cc2ccc(F)cc2)nn1)C1CN(Cc2cn(Cc3ccc(F)cc3)nn2)S(=O)(=O)C1 (stereo unspecified)	3	-26%	·	6%	-4%	-22%
Cc1c(Cl)cccc1NC(=O)Nc1ccc(C(N)=O)cc1	2	6%	23%	9%	8%	-24%
CCOC(=O)/C=c1\s/c(=C\c2ccc3cc(OC)ccc3c2)c(=O)n1CC(=O)NCC1CCCO1 (stereo unspecified)	-7	9.2µM*	-26%	12%	17%	6.5µM*
CCOC(=O)C1(CCCc2ccccc2)CCN(C2CCSCC2)CC1	14	16µM*	?	1%	-6%	13µM*
CCN(C(=O)c1cc2cc(Br)cc(OC)c2oc1=O)c1ccccc1	·	-8%	·	·	·	-30%
CC(NC(=O)C(C)N1CCN(Cc2ccccc2)CC1)c1ccccc1 (stereo unspecified)	9	-1%	-3%	18%	9%	0%
Cc1ccc(C(=O)NCC(C)NC(=O)c2ccc(C)c([N+](=O)[O-])c2)cc1[N+](=O)[O-] (stereo unspecified)	-20	?	·	3%	-4%	15µM*
COc1ccc(/C(O)=C2/C(=O)C(=O)N(CCN3CCOCC3)C2c2ccccn2)cc1 (stereo unspecified)	-2	-8%	?	-3%	-17%	-5%
O=C(Cc1ccc(Cl)cc1)c1c(O)cc(O)cc1O	·	-9%	·	·	·	-5%
COc1cc(OC)c(C2=NOC(C(=O)NCc3cccnc3)C2)cc1Cl (stereo unspecified)	29	?	-24%	?	?	15µM*
CCOC(=O)c1c(CN(C)C)n(-c2ccc(C)cc2)c2cc(Br)c(O)cc12	-63*	?	-9%	-9%	-19%	?
COc1cccc(-c2cc(C(=O)Nc3cc(Cl)ccc3O)on2)c1	·	-22%	·	·	·	-26%
CC(Oc1cccc(Cl)c1)C(=O)Nc1cc(=O)n(C)c(=O)n1C (stereo unspecified)	-2	?	-23%	9%	-28%	13µM*
COc1ccc(Cl)cc1NC(=O)CN(C)C(=O)/C=C/c1ccco1	3	-25%	4%	0%	-9%	-20%
O=C(Cc1cccc(C(F)(F)F)c1)Nc1cccc(S(=O)(=O)N2CCCC2)c1	2	16µM*	-6%	-1%	3%	?
COc1c(Cl)cc(Cl)cc1C(=O)Nc1ccc(CN2CCCCC2)cc1	-20	?	13%	-21%	0%	16µM*
